# From PubChem
# C diff growth: C. difficile growth inhibitors, primary screen, HTS | Clostridium difficile clinical isolate growth, OD600, 24 h; stronger effect = lower value | growth activity, negative = inhibition, % at 16 µg/mL (by protocol) | actives 0.25% (n = 86,000) | AID 1259249, 2017;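 active = mean growth activity at or below -80% and every replicate also at or below -80%; inconclusive = mean at or below -80% but some replicate above -80%; inactive = mean growth activity above -80%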;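 note: 0% = DMSO wells and -100% = levofloxacin 16 µg/mL wells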
# T cruzi growth-1: T. cruzi intracellular proliferation inhibitors, primary screen, cell-based, beta-gal Tulahuen parasites, NIH3T3 host, luminescence | AID 624255, 2012 | actives 5.9% (n = 77,000) | T. cruzi beta-gal in NIH3T3, GalScreen luminescence, 90 h | inhibition, % at 8.34 µM;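 active = mean inhibition above about 93%, with at least 55% of replicates each passing it, limit read from the data, passing the limit was not always enough; inconclusive = only one of those two conditions holds; inactive = neither condition holds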
# Pf Dd2 inh: P. falciparum Dd2 growth inhibitors, primary screen, SYBR Green fluorescence, single dose replicates; activity change, % at 10 µM; 72 h; stronger effect = lower value; actives 2.3% (n = 94,000); AID 1159554, 2015; in the data active = activity change below about -80%; inconclusive = no clear call, values can overlap the other calls
# T cruzi growth-2: T. cruzi intracellular proliferation inhibitors, confirmation, cell-based, NIH3T3 host, beta-gal parasite, luminescence, cherry-pick; shares compounds with T cruzi growth-1; T. cruzi beta-gal in NIH3T3, GalScreen luminescence, 90 h; inhibition, % at 8.35 µM; actives 72% (n = 5,600);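 active = mean replicate inhibition above about 95% and at least 55% of replicates individually reaching it, limit read from the data; inconclusive = only one of the two criteria is met; inactive = neither criterion is met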
# T cruzi growth-3: inhibitors of intracellular T. cruzi replication, confirmation, NIH3T3 host cells, beta-gal parasites, cherry-pick, set 2; shares compounds with T cruzi growth-1; inhibition, % at 2.09 µM; T. cruzi beta-gal in NIH3T3, GalScreen luminescence, 90 h; actives 21% (n = 5,600);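 active = mean inhibition above about 95%, with at least 55% of replicates also reaching it, limit read from the data; inconclusive = meets just one of the two conditions; inactive = meets neither condition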;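 note: plate controls were neutral control median for no effect and positive control median for full effect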
# NIH3T3 tox: cytotoxicity in mouse NIH/3T3 fibroblasts, confirmation, cytotoxicity control for T. cruzi proliferation inhibitor project, cell-based, cherry-pick, single point; shares compounds with T cruzi growth-1; NIH/3T3 viability, CellTiter-Glo ATP luminescence, 90 h; cytotoxicity (signal decrease), % at 8.35 µM; actives 14% (n = 5,600); AID 651742, 2012;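 active = mean signal decrease across replicates above about 35% based on untreated-well scatter, with enough replicates individually passing, limit read from the data; inconclusive = no rule stated though some were filed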;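 note: 0% = median of neutral control wells and 100% = median of positive control wells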
# 3T3 cytotox 2: NIH/3T3 fibroblast cytotoxicity, confirmation, cytotoxicity control, cell-based, cherry-pick, single point, set 2 | shares compounds with T cruzi growth-1 | NIH/3T3 viability, CellTiter-Glo ATP luminescence, 90 h | inhibition, % at 24.9 µM | actives 56% (n = 5,600) | AID 651744, 2012;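 active = mean loss of cell viability signal at or above a set limit, and enough replicates individually reaching it; inconclusive = meets only the mean limit or only the replicate share; inactive = meets neither condition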;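 note: 0% = median of neutral control wells and 100% = median of positive control wells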
# * marks the source's active call; other numbers are inactive results; u = inconclusive; x = no result shown. A selection: hits, their analogues and other compounds. The true share with any hit is near 6.7%.
SMILES,C diff growth,T cruzi growth-1,Pf Dd2 inh,others
CCc1cnc(N2[C@H](CO)[C@@H](c3ccc(C4=CCCC4)cc3)[C@@H]2C#N)s1,16,83,-9,
COc1ccc(CN(C)C[C@H]2OCCCC[C@@H](C)Oc3ccc(NC(=O)C4CCCCC4)cc3C(=O)N([C@H](C)CO)C[C@H]2C)cc1,x,104*,-66,T cruzi growth-2=102*;T cruzi growth-3=60;NIH3T3 tox=15;3T3 cytotox 2=96*
COc1ccc(S(=O)(=O)N(C)C[C@H]2OCCCC[C@H](C)Oc3ccc(NC(=O)C4CCCCC4)cc3C(=O)N([C@H](C)CO)C[C@@H]2C)cc1,0,60,-41,
C/C=C/c1ccc2c(c1)O[C@@H](CN(C)Cc1cncnc1)[C@@H](C)CN([C@H](C)CO)S2(=O)=O,3,x,-14,
COc1ccc(CN(C)C[C@H]2OCCCC[C@H](C)Oc3ccc(NS(=O)(=O)c4ccc(OC)cc4)cc3C(=O)N([C@H](C)CO)C[C@@H]2C)cc1,0,20,-24,
C[C@H]1CN([C@@H](C)CO)C(=O)c2c(c3ccccc3n2C)-c2ccccc2CO[C@H]1CN(C)S(=O)(=O)c1ccccc1C#N,4,107*,-79,T cruzi growth-2=91;T cruzi growth-3=76;NIH3T3 tox=u;3T3 cytotox 2=85*
CCC(=O)N1C[C@@H](C)[C@H](OC)CN(C)C(=O)c2cc(NC(=O)Nc3cccc(F)c3)ccc2OC[C@@H]1C,x,-6,0,
Cc1noc(C)c1NC(=O)N(C)C[C@@H]1Oc2ccc(NC(=O)C3CCCCC3)cc2CC(=O)N([C@@H](C)CO)C[C@@H]1C,2,-25,14,
C[C@H](CO)N1C[C@H](C)[C@H](CN(C)Cc2ccc(C(=O)Nc3ccccc3N)cc2)Oc2ccc(NC(=O)Nc3ccc4c(c3)OCO4)cc2C1=O,-2,99,-69,
C[C@@H]1CN([C@H](C)CO)C(=O)c2cc(NC(=O)Nc3ccc(F)cc3)ccc2O[C@@H](C)CCCCO[C@@H]1CN(C)C(=O)Cc1ccccc1,3,87,u,
Cc1ccccc1-c1ccc([C@@H]2[C@@H](CO)N3CCCCN(S(C)(=O)=O)C[C@@H]23)cc1,-14,45,9,
Cc1cccc(-c2ccc([C@@H]3[C@@H](CO)N4C(=O)CN(C(=O)c5ccc6c(c5)OCO6)C[C@H]34)cc2)c1,-11,x,-6,
Cc1ccc(S(=O)(=O)N2CC[C@@H]3[C@@H](CO)Nc4ccc(C#Cc5cccc(F)c5)cc4[C@@H]32)cc1,8,99*,-14,T cruzi growth-2=101*;T cruzi growth-3=108*;NIH3T3 tox=39*;3T3 cytotox 2=57*
CN1CCN(C(=O)C2=C[C@@H](c3ccc4c(c3)OCO4)C[C@@H](OCCCCO)O2)CC1,-4,x,x,
C[C@H](NC(=O)[C@@H]1[C@@H](CO)[C@@H]2Cn3c(ccc(-c4cccnc4)c3=O)[C@@H]2N1C)c1ccccc1,2,49,5,
C[C@H](CO)N1C[C@H](C)[C@H](CN(C)Cc2ccc(Oc3ccccc3)cc2)Oc2ccc(NC(=O)Nc3ccc4c(c3)OCO4)cc2C1=O,18,110*,-3,T cruzi growth-2=102*;T cruzi growth-3=7;NIH3T3 tox=-7;3T3 cytotox 2=32*
O=C(Nc1cccc(F)c1)N1CCCCN2[C@@H](CO)[C@@H](c3ccc(C#CC4CC4)cc3)[C@@H]2C1,18,70,-5,
CCS(=O)(=O)N1CCCCN2[C@H](CO)[C@@H](c3ccc(-c4ccc(C#N)cc4)cc3)[C@@H]2C1,1,19,-12,
COc1cccc(CN(C)C[C@@H]2OCc3ccccc3-c3ccccc3C(=O)N([C@@H](C)CO)C[C@@H]2C)c1,-8,49,-12,
CO[C@@H]1CN(C)C(=O)c2cc(NC(=O)c3cnccn3)ccc2OC[C@@H](C)NC[C@H]1C,x,7,5,
C[C@@H]1CN([C@@H](C)CO)C(=O)c2cc(NS(=O)(=O)c3cccs3)ccc2O[C@@H](C)CCCCO[C@@H]1CN(C)C(=O)CCC(F)(F)F,-3,5,-9,
N#C[C@H]1N[C@@H](CO)[C@H]1c1ccc(C#Cc2ccccc2F)cc1,1,100*,-14,T cruzi growth-2=103*;T cruzi growth-3=109*;NIH3T3 tox=-14;3T3 cytotox 2=8
OC[C@@H]1[C@H](c2ccc(C#CC3(O)CCCC3)cc2)[C@H]2CN(Cc3ccncc3)CCCCN12,-5,90,6,
Cc1ccccc1S(=O)(=O)N1CCCCN2[C@H](CO)[C@@H](c3ccc(-c4cccnc4)cc3)[C@@H]2C1,-16,74,8,
CO[C@H]1CN(C)C(=O)c2ccc(NC(C)=O)cc2OC[C@@H](C)N(Cc2ccncc2)C[C@H]1C,-3,-7,5,
SMILES,C diff growth,T cruzi growth-1,Pf Dd2 inh,others
CCCNC(=O)[C@H]1[C@H](CO)[C@H]2Cn3c(ccc(-c4ccncc4)c3=O)[C@@H]1N2CC1CC1,-1,38,20,
Cc1noc(C)c1S(=O)(=O)N(C)C[C@@H]1Oc2ccc(NC(=O)CCCCCC(=O)Nc3ccccc3N)cc2CC(=O)N([C@@H](C)CO)C[C@@H]1C,1,x,-24,
COc1ccc(-c2ccc([C@@H]3[C@@H](C#N)N(C(=O)C4CCCC4)[C@H]3CO)cc2)cc1,8,42,-21,
O=C(C[C@H]1CC[C@@H]2[C@H](COC[C@@H](O)CN2S(=O)(=O)c2cccc(Cl)c2)O1)Nc1ccc(-c2ccccc2)cc1,6,103*,-39,T cruzi growth-2=89;T cruzi growth-3=108*;NIH3T3 tox=52*;3T3 cytotox 2=105*
C[C@@H]1CCCCO[C@@H](CN(C)Cc2ccc(C(F)(F)F)cc2)[C@@H](C)CN([C@H](C)CO)C(=O)c2cc(NC(=O)Nc3ccc4c(c3)OCO4)ccc2O1,x,100*,36,T cruzi growth-2=101*;T cruzi growth-3=21;NIH3T3 tox=-9;3T3 cytotox 2=-10
N#C[C@@H]1[C@@H](c2ccc(C#Cc3ccccc3F)cc2)[C@H](CO)N1C(=O)C1CCC1,9,92,-44,
CN(C)CC(=O)N1CCCCN2[C@H](C1)[C@@H](c1ccc(-c3cccc(C(=O)N(C)C)c3)cc1)[C@@H]2CO,5,-51,69,
